# Unmarked numbers belong to inactive results. Results filed as inconclusive are left out. Activity calls are given as the source filed them. Unless noted, calls come from the whole dose curve; as a rule, active = well fitted cell-killing curve with a large enough effect; inconclusive = small, poorly fitted or top-dose-only effect; inactive = flat fitted curve, though single readings scatter.
# Experiment: Cell Viability - LYMP2-022 (AID 987); note: nearly all actives have a fitted effect of over 55% in size; note: potency is the fitted concentration of half-maximal effect;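 for viability change, negative = cytotoxic: 0% = DMSO alone and full effect = tetraoctylammonium bromide at 92 µM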
# Conditions: LYMP2-022 lymphoblastoid cell viability; series mostly up to 92.2 µM; viability change, negative = cytotoxic: at the top concentration
# How it was run: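 Human lymphoblastoid cells, 2500/well, preincubated 5 hr at 37 C, then exposed to compounds over a concentration range for 24 hr at 37 C in complete medium. Viability read as intracellular ATP by CellTiter-Glo luminescence after 30 min at room temperature; AC50 from Hill fits.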
SMILES,Potency,"viability change, negative = cytotoxic [%]"
O=C(O)COc1ccc(Cl)cc1Cl,inactive,
c1ccc(N=Nc2ccccc2)cc1,,-28
CCNc1nc(Cl)nc(NC(C)C)n1,,-6.17
C=CCc1ccc(OC)cc1,,-5.95
ClC1=C(Cl)C2(Cl)C3C4CC(C5OC45)C3C1(Cl)C2(Cl)Cl (stereo not drawn),39.8 µM (active),
ClC(Cl)=C(c1ccc(Cl)cc1)c1ccc(Cl)cc1,inactive,
C/C=C/c1ccc2c(c1)OCO2,,-6.45
C=CCc1ccc2c(c1)OCO2,,-3.69
COP(=S)(OC)Oc1ccc([N+](=O)[O-])cc1,,2.03

# Experiment: Cell Viability - LYMP2-024 (AID 988); note: nearly all actives have a fitted effect of over 60% in size; note: potency is the fitted concentration of half-maximal effect;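 for activity change, negative = cytotoxicity: plate controls were DMSO only for no effect and 92 µM tetraoctylammonium bromide for full effect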
# Conditions: LYMP2-024 lymphoblastoid cell viability; series mostly up to 92.2 µM; activity change, negative = cytotoxicity: at the top concentration
# How it was run: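 Human lymphoblastoid cells (2500/well) in complete medium were preincubated 5 hr at 37 C, then exposed to compounds for 24 hr at 37 C. Intracellular ATP was read by CellTiter-Glo luminescence; AC50 from Hill-equation fits of concentration-response data.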
SMILES,Potency,"activity change, negative = cytotoxicity [%]"
O=C(O)COc1ccc(Cl)cc1Cl,inactive,
c1ccc(N=Nc2ccccc2)cc1,,-22.4
CCNc1nc(Cl)nc(NC(C)C)n1,,-26
C=CCc1ccc(OC)cc1,,-1.73
ClC1=C(Cl)C2(Cl)C3C(Cl)C=CC3C1(Cl)C2(Cl)Cl (stereo not drawn),,-21.2
ClC1=C(Cl)C2(Cl)C3C4CC(C5OC45)C3C1(Cl)C2(Cl)Cl (stereo not drawn),39.8 µM (active),
ClC(Cl)=C(c1ccc(Cl)cc1)c1ccc(Cl)cc1,inactive,
CCc1cccc(CC)c1N(COC)C(=O)CCl,50.1 µM (active),
C/C=C/c1ccc2c(c1)OCO2,,-5.41
C=CCc1ccc2c(c1)OCO2,,-2
COP(=S)(OC)Oc1ccc([N+](=O)[O-])cc1,,-13.1

# Experiment: Cell Viability - LYMP2-026 (AID 989); note: nearly all actives have a fitted effect of over 50% in size; note: potency is the fitted concentration of half-maximal effect; for activity change, negative = cytotoxic: % is set by controls: 0 for no effect and ±100 for the full control effect
# Conditions: LYMP2-026 lymphoblastoid cell viability, qHTS; series mostly up to 92.2 µM; activity change, negative = cytotoxic: at the top concentration
# How it was run: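 Human lymphoblastoid cells (2500/well) in complete medium were preincubated 5 hr at 37 C, then exposed to compounds for 24 hr at 37 C. Cellular ATP was read by CellTiter-Glo luminescence; AC50 from Hill-equation fits of concentration-response data.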
SMILES,Potency,"activity change, negative = cytotoxic [%]"
O=C(O)COc1ccc(Cl)cc1Cl,inactive,
ClC1=C(Cl)C2(Cl)C3C4C=CC(C4)C3C1(Cl)C2(Cl)Cl (stereo not drawn),50.1 µM (active),
CNC(=O)O/N=C/C(C)(C)SC,,-21.4
CCNc1nc(Cl)nc(NC(C)C)n1,,-1.88
ClC1=C(Cl)C2(Cl)C3C4CC(C5OC45)C3C1(Cl)C2(Cl)Cl (stereo not drawn),39.8 µM (active),
ClC(Cl)=C(c1ccc(Cl)cc1)c1ccc(Cl)cc1,inactive,
C/C=C/c1ccc2c(c1)OCO2,,-6.91

# Experiment: Cell Viability - LYMP1-002 - Assay at 24 hr (AID 993); note: potency is the fitted concentration of half-maximal effect; for activity change, negative = cytotoxicity: % is set by controls: 0 for no effect and ±100 for the full control effect
# Conditions: LYMP1-002 lymphoblastoid cells viability; series mostly up to 92.2 µM; activity change, negative = cytotoxicity: at the top concentration
# How it was run: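 Human lymphoblastoid LYMP1-002 cells, 2500/well in complete medium, were treated with compounds for 24 h at 37 C; intracellular ATP was read by CellTiter-Glo luminescence. AC50 values came from Hill-equation fits of qHTS concentration-response data.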
SMILES,Potency,"activity change, negative = cytotoxicity [%]"
O=C(O)COc1ccc(Cl)cc1Cl,inactive,
c1ccc(N=Nc2ccccc2)cc1,,-1.53
CNC(=O)O/N=C/C(C)(C)SC,,1.55
CCNc1nc(Cl)nc(NC(C)C)n1,,0.762
C=CCc1ccc(OC)cc1,,-2.72
ClC1=C(Cl)C2(Cl)C3C4CC(C5OC45)C3C1(Cl)C2(Cl)Cl (stereo not drawn),12.6 µM (active),
ClC(Cl)=C(c1ccc(Cl)cc1)c1ccc(Cl)cc1,inactive,
CCc1cccc(CC)c1N(COC)C(=O)CCl,,-6.98
C/C=C/c1ccc2c(c1)OCO2,,3.35
C=CCc1ccc2c(c1)OCO2,,0.972
COP(=S)(OC)Oc1ccc([N+](=O)[O-])cc1,,-2.43

# Experiment: Cell Viability - LYMP1-002 - Assay at 40 hr (AID 994); note: nearly all actives have a fitted effect of over 60% in size; note: potency is the fitted concentration of half-maximal effect;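 for viability change, negative = cytotoxic: 0% = DMSO only and full inhibition = 92 µM tetraoctylammonium bromide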
# Conditions: LYMP1-002 lymphoblastoid cell viability; series mostly up to 92.2 µM; viability change, negative = cytotoxic: at the top concentration
# How it was run: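 Human lymphoblastoid cells, 2500/well in complete medium, were preincubated 5 hr at 37 C, then exposed to compounds for 40 hr at 37 C. Intracellular ATP was read by CellTiter-Glo luminescence after 30 min at room temperature; AC50 from Hill-equation fits.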
SMILES,Potency,"viability change, negative = cytotoxic [%]"
O=C(O)COc1ccc(Cl)cc1Cl,inactive,
ClC1=C(Cl)C2(Cl)C3C4C=CC(C4)C3C1(Cl)C2(Cl)Cl (stereo not drawn),,-22.3
c1ccc(N=Nc2ccccc2)cc1,,1.73
CNC(=O)O/N=C/C(C)(C)SC,,-6.97
CCNc1nc(Cl)nc(NC(C)C)n1,,-10.6
C=CCc1ccc(OC)cc1,,1.05
ClC1=C(Cl)C2(Cl)C3C(Cl)C=CC3C1(Cl)C2(Cl)Cl (stereo not drawn),,-23.9
ClC1=C(Cl)C2(Cl)C3C4CC(C5OC45)C3C1(Cl)C2(Cl)Cl (stereo not drawn),12.6 µM (active),
ClC(Cl)=C(c1ccc(Cl)cc1)c1ccc(Cl)cc1,inactive,
C/C=C/c1ccc2c(c1)OCO2,,-0.515
C=CCc1ccc2c(c1)OCO2,,-4.98
COP(=S)(OC)Oc1ccc([N+](=O)[O-])cc1,,-9.89

# Experiment: qHTS Assay for Lipid Storage Modulators (AID 1519; calls by dose curve; note: % is set by controls: 0 for no effect and ±100 for the full control effect)
# Conditions: Drosophila S3 cells, BODIPY lipid droplet/cell ratio, laser cytometry; at 25.7 µM (top of the series); cells loaded with oleic acid
# How it was run: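 Cells seeded at 5,000 per well were treated with compounds over a concentration series and loaded with oleic acid (400 uM, as added). Lipid droplet fluorescence (488 nm excitation, 500-530 nm channel) was read by laser-scanning cytometry and normalized to 20 uM Triacsin C.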
row,SMILES,"activity change, negative = inhibition [%]"
1,C[N+]1([O-])[C@@H]2CC(OC(=O)[C@@H](CO)c3ccccc3)C[C@@H]1[C@H]1O[C@H]12 (stereo partly drawn),0.148
2,Clc1ccc(CS[C@@H](Cn2ccnc2)c2ccc(Cl)cc2Cl)cc1,-2.77
3,CCNC[C@H](O)c1cccc(O)c1,-1.26
4,COc1ccc2c(c1O)-c1c(OC)c(OC)cc3c1[C@H](C2)N(C)CC3,2.04

# Same assay, conditions: Drosophila S3 cells, BODIPY lipid droplet/cell ratio, laser cytometry; at 57.5 µM (top of the series); cells loaded with oleic acid
row,SMILES,"activity change, negative = inhibition [%]"
1,O=C(O)COc1ccc(Cl)cc1Cl,-1.59
2,O=C1C=CC(=O)c2c(O)cccc21,10.3
3,O=C(O)CNCP(=O)(O)O,2.6
4,CC(=O)OC1CC2C(C)(C)C(=O)C=C[C@]2(C)C2CC[C@]3(C)C(=CC(=O)OC3c3ccoc3)[C@]12C (stereo partly drawn),-3.77
5,Cc1nc2cnc(N3CCNCC3)nc2n(C)c1=O,5.19
6,COc1cc2c(cc1O)CC1c3c(cc(O)c(OC)c3-2)CCN1C (stereo not drawn),9.81
7,ClC1=C(Cl)C2(Cl)C3C4C=CC(C4)C3C1(Cl)C2(Cl)Cl (stereo not drawn),4.06
8,O=S1OCC2C(CO1)C1(Cl)C(Cl)=C(Cl)C2(Cl)C1(Cl)Cl (stereo not drawn),5.66
9,c1ccc(N=Nc2ccccc2)cc1,-5.75
10,CC(C)[C@@]1(NC(=O)[C@@H]2C[C@@H]3c4cccc5[nH]cc(c45)C[C@H]3N(C)C2)O[C@@]2(O)C3CCCN3C(=O)[C@H](Cc3ccccc3)N2C1=O (stereo partly drawn),-0.282
11,CC(C)NC(=O)N1CCC2(CCNCC2)CC1,4
12,CCOCN(C(=O)CCl)c1c(C)cccc1CC,0.371
13,CNCC[C@@H](Oc1ccc(C(F)(F)F)cc1)c1ccccc1,1.23
14,CNC(=O)O/N=C/C(C)(C)SC,7.39
15,CN1CC[C@@]2(CCCN(C(=O)c3ccco3)C2)C1,5.37
16,O=C1c2ccccc2-c2cccc3cccc1c23,15.9
17,c1cc(CN2CCC3(CCNCC3)CC2)ccn1,4.55

row,SMILES,"activity change, negative = inhibition [%]"
1,C[C@]12CC[C@H](O)CC1=CCC1C2CC[C@]2(C)C(=O)CC[C@@H]12 (stereo partly drawn),0.778
2,CCNc1nc(Cl)nc(NC(C)C)n1,7.77
3,COc1cc2c(cc1-c1cc3cc4ccoc4cc3oc1=O)OCO2,16.5
4,C=CCc1ccc(OC)cc1,1.63
5,CC(C)CN1CC2(CCN(C(=O)c3ccncc3)CC2)C1,-1.63
6,ClC1=C(Cl)C2(Cl)C3C(Cl)C=CC3C1(Cl)C2(Cl)Cl (stereo not drawn),4.59
7,ClC1=C(Cl)C2(Cl)C3C4CC(C5OC45)C3C1(Cl)C2(Cl)Cl (stereo not drawn),3.37
8,ClC(Cl)=C(c1ccc(Cl)cc1)c1ccc(Cl)cc1,9.37
9,CCc1cccc(CC)c1N(COC)C(=O)CCl,1.98
10,C/C=C/c1ccc2c(c1)OCO2,7.07
11,C=CCc1ccc2c(c1)OCO2,12.7
12,N#Cc1ccc(CN2CC[C@@]3(CCCNC3)C2)cc1,2.19
13,N#Cc1ccc(CN2CCC3(CC2)CCN(C(=O)Oc2ccccc2)CC3)cc1,0.91
14,CCCN1CCc2cccc3c2C1Cc1ccc(O)c(O)c1-3 (stereo not drawn),1.73
15,CC(C)C[C@H]1C(=O)N2CCCC2[C@]2(O)O[C@](NC(=O)[C@@H]3C=C4c5cccc6[nH]c(Br)c(c56)C[C@H]4N(C)C3)(C(C)C)C(=O)N12 (stereo partly drawn),-0.407
16,O=C(Oc1ccccc1)N1CCC2(CCCN(C(c3ccccc3)c3ccccc3)C2)CC1,6.26
17,c1ccc(N2CCC3(CCNCC3)CC2)cc1,-3.07
